# According to publication PMC11006913:
# Experiments:
# Assay in all cases: PBM; 200 nM protein, PBS
# Conditions in all cases: dsDNA, one strand shown
# [1] = biological target: ALX3 (Homo sapiens, UniProt O95076 139-225, N203Q)
# [2] = biological target: ALX3 (Homo sapiens, UniProt O95076 139-225)
# [3] = biological target: ALX3 (Homo sapiens, UniProt O95076 139-225, L168Q)
# [4] = biological target: ALX3 (Homo sapiens, UniProt O95076 139-225, L168V)
# [5] = biological target: ALX3 (Homo sapiens, UniProt O95076 139-225, N203S)
# ALX3 (Homo sapiens, UniProt O95076 139-225, N203S), sequence (O95076 139-225 N203S): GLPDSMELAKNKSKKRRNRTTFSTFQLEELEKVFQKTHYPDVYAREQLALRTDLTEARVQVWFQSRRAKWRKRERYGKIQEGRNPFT
# [6] = biological target: HOXA4 (Homo sapiens, UniProt Q00056 201-287, W262R)
# HOXA4 (Homo sapiens, UniProt Q00056 201-287, W262R), sequence (Q00056 201-287 W262R): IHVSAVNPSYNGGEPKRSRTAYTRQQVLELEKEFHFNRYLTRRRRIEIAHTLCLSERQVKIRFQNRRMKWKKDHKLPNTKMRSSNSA
# [7] = biological target: HOXC9 (Homo sapiens, UniProt P31274 178-260, K195R)
# HOXC9 (Homo sapiens, UniProt P31274 178-260, K195R), sequence (P31274 178-260 K195R): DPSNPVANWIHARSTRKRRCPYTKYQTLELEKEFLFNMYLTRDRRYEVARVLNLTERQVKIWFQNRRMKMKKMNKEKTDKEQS
# [8] = biological target: HOXA4 (Homo sapiens, UniProt Q00056 201-287, R217L)
# HOXA4 (Homo sapiens, UniProt Q00056 201-287, R217L), sequence (Q00056 201-287 R217L): as the sequence (Q00056 201-287 W262R) above, with R17L, R62W counted along it
# [9] = biological target: HOXC9 (Homo sapiens, UniProt P31274 178-260)
# HOXC9 (Homo sapiens, UniProt P31274 178-260), sequence (P31274 178-260): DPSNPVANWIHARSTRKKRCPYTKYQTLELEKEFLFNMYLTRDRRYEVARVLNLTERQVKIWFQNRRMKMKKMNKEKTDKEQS
# [10] = biological target: HOXC9 (Homo sapiens, UniProt P31274 178-260, R193K)
# HOXC9 (Homo sapiens, UniProt P31274 178-260, R193K), sequence (P31274 178-260 R193K): as the sequence (P31274 178-260) above, with R16K counted along it
# [11] = biological target: HOXA4 (Homo sapiens, UniProt Q00056 201-287)
# HOXA4 (Homo sapiens, UniProt Q00056 201-287), sequence (Q00056 201-287): as the sequence (Q00056 201-287 W262R) above, with R62W counted along it
# [12] = biological target: HOXC9 (Homo sapiens, UniProt P31274 178-260, R222W)
# HOXC9 (Homo sapiens, UniProt P31274 178-260, R222W), sequence (P31274 178-260 R222W): as the sequence (P31274 178-260) above, with R45W counted along it
# [13] = biological target: HOXA4 (Homo sapiens, UniProt Q00056 201-287, W262F)
# HOXA4 (Homo sapiens, UniProt Q00056 201-287, W262F), sequence (Q00056 201-287 W262F): as the sequence (Q00056 201-287 W262R) above, with R62F counted along it
# [14] = biological target: HOXB6 (Homo sapiens, UniProt P17509 132-218, K202E)
# HOXB6 (Homo sapiens, UniProt P17509 132-218, K202E), sequence (P17509 132-218 K202E): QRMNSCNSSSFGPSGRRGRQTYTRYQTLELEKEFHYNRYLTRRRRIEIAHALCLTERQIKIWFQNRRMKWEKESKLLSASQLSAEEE
# [15] = biological target: HOXB6 (Homo sapiens, UniProt P17509 132-218)
# HOXB6 (Homo sapiens, UniProt P17509 132-218), sequence (P17509 132-218): as the sequence (P17509 132-218 K202E) above, with E71K counted along it
# [16] = biological target: HOXA7 (Homo sapiens, UniProt P31268 116-202)
# HOXA7 (Homo sapiens, UniProt P31268 116-202), sequence (P31268 116-202): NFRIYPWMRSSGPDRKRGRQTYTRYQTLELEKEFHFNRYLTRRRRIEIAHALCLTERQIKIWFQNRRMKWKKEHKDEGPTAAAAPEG
# [17] = biological target: HOXA7 (Homo sapiens, UniProt P31268 116-202, W177C)
# HOXA7 (Homo sapiens, UniProt P31268 116-202, W177C), sequence (P31268 116-202 W177C): as the sequence (P31268 116-202) above, with W62C counted along it
# [18] = biological target: VAX1 (Homo sapiens, UniProt Q5SQQ9 86-172)
# VAX1 (Homo sapiens, UniProt Q5SQQ9 86-172), sequence (Q5SQQ9 86-172): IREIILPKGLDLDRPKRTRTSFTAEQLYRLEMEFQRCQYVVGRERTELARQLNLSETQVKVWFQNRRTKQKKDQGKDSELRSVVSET
# [19] = biological target: VAX1 (Homo sapiens, UniProt Q5SQQ9 86-172, T142I)
# VAX1 (Homo sapiens, UniProt Q5SQQ9 86-172, T142I), sequence (Q5SQQ9 86-172 T142I): as the sequence (Q5SQQ9 86-172) above, with T57I counted along it
# [20] = biological target: VAX1 (Homo sapiens, UniProt Q5SQQ9 86-172, K157R)
# VAX1 (Homo sapiens, UniProt Q5SQQ9 86-172, K157R), sequence (Q5SQQ9 86-172 K157R): as the sequence (Q5SQQ9 86-172) above, with K72R counted along it
# ALX3 (Homo sapiens, UniProt O95076 139-225), sequence (O95076 139-225): as the sequence (O95076 139-225 N203S) above, with S65N counted along it
# ALX3 (Homo sapiens, UniProt O95076 139-225, L168V), sequence (O95076 139-225 L168V): as the sequence (O95076 139-225 N203S) above, with L30V, S65N counted along it
# ALX3 (Homo sapiens, UniProt O95076 139-225, L168Q), sequence (O95076 139-225 L168Q): as the sequence (O95076 139-225 N203S) above, with L30Q, S65N counted along it
# ALX3 (Homo sapiens, UniProt O95076 139-225, N203Q), sequence (O95076 139-225 N203Q): as the sequence (O95076 139-225 N203S) above, with S65Q counted along it
sequence,measurement,setting,value
GGCGGACC,binding signal,[1],"7.72 upbm affinity estimate (log intensity, higher = more binding, comparable within an allelic series)"
same,binding signal,[2],"7.74 upbm affinity estimate (log intensity, higher = more binding, comparable within an allelic series)"
same,binding signal,[3],"7.74 upbm affinity estimate (log intensity, higher = more binding, comparable within an allelic series)"
same,binding signal,[4],"7.69 upbm affinity estimate (log intensity, higher = more binding, comparable within an allelic series)"
same,binding signal,[5],"7.67 upbm affinity estimate (log intensity, higher = more binding, comparable within an allelic series)"
CCGGGCGC,binding signal,[6],"9.61 upbm affinity estimate (log intensity, higher = more binding, comparable within an allelic series)"
same,binding signal,[7],"9.34 upbm affinity estimate (log intensity, higher = more binding, comparable within an allelic series)"
same,binding signal,[8],"9.64 upbm affinity estimate (log intensity, higher = more binding, comparable within an allelic series)"
same,binding signal,[9],"9.51 upbm affinity estimate (log intensity, higher = more binding, comparable within an allelic series)"
same,binding signal,[10],"9.31 upbm affinity estimate (log intensity, higher = more binding, comparable within an allelic series)"
same,binding signal,[11],"9.56 upbm affinity estimate (log intensity, higher = more binding, comparable within an allelic series)"
same,binding signal,[12],"9.66 upbm affinity estimate (log intensity, higher = more binding, comparable within an allelic series)"
same,binding signal,[13],"9.82 upbm affinity estimate (log intensity, higher = more binding, comparable within an allelic series)"
CTGCGGAC,binding signal,[14],"8.87 upbm affinity estimate (log intensity, higher = more binding, comparable within an allelic series)"
same,binding signal,[15],"8.8 upbm affinity estimate (log intensity, higher = more binding, comparable within an allelic series)"
GTCCGGAC,binding signal,[7],"9.77 upbm affinity estimate (log intensity, higher = more binding, comparable within an allelic series)"
same,binding signal,[9],"9.72 upbm affinity estimate (log intensity, higher = more binding, comparable within an allelic series)"
same,binding signal,[10],"9.8 upbm affinity estimate (log intensity, higher = more binding, comparable within an allelic series)"
same,binding signal,[12],"9.89 upbm affinity estimate (log intensity, higher = more binding, comparable within an allelic series)"
CGTCGCGC,binding signal,[1],"7.76 upbm affinity estimate (log intensity, higher = more binding, comparable within an allelic series)"
same,binding signal,[2],"7.7 upbm affinity estimate (log intensity, higher = more binding, comparable within an allelic series)"
same,binding signal,[3],"7.79 upbm affinity estimate (log intensity, higher = more binding, comparable within an allelic series)"
same,binding signal,[4],"7.7 upbm affinity estimate (log intensity, higher = more binding, comparable within an allelic series)"
same,binding signal,[5],"7.8 upbm affinity estimate (log intensity, higher = more binding, comparable within an allelic series)"
CGGCCACC,binding signal,[16],"8.41 upbm affinity estimate (log intensity, higher = more binding, comparable within an allelic series)"
same,binding signal,[17],"8.25 upbm affinity estimate (log intensity, higher = more binding, comparable within an allelic series)"
CGGCCTGC,binding signal,[16],"8.37 upbm affinity estimate (log intensity, higher = more binding, comparable within an allelic series)"
same,binding signal,[17],"8.26 upbm affinity estimate (log intensity, higher = more binding, comparable within an allelic series)"
AGCGCAGG,binding signal,[16],"8.41 upbm affinity estimate (log intensity, higher = more binding, comparable within an allelic series)"
same,binding signal,[17],"8.31 upbm affinity estimate (log intensity, higher = more binding, comparable within an allelic series)"
ACGCCGGG,binding signal,[6],"9.71 upbm affinity estimate (log intensity, higher = more binding, comparable within an allelic series)"
same,binding signal,[8],"9.86 upbm affinity estimate (log intensity, higher = more binding, comparable within an allelic series)"
same,binding signal,[11],"9.92 upbm affinity estimate (log intensity, higher = more binding, comparable within an allelic series)"
same,binding signal,[13],"9.88 upbm affinity estimate (log intensity, higher = more binding, comparable within an allelic series)"
CCCAGCCG,binding signal,[6],"9.73 upbm affinity estimate (log intensity, higher = more binding, comparable within an allelic series)"
same,binding signal,[7],"9.41 upbm affinity estimate (log intensity, higher = more binding, comparable within an allelic series)"
same,binding signal,[16],"8.28 upbm affinity estimate (log intensity, higher = more binding, comparable within an allelic series)"
same,binding signal,[8],"9.56 upbm affinity estimate (log intensity, higher = more binding, comparable within an allelic series)"
same,binding signal,[9],"9.56 upbm affinity estimate (log intensity, higher = more binding, comparable within an allelic series)"
same,binding signal,[10],"9.38 upbm affinity estimate (log intensity, higher = more binding, comparable within an allelic series)"
same,binding signal,[11],"9.64 upbm affinity estimate (log intensity, higher = more binding, comparable within an allelic series)"
same,binding signal,[12],"9.62 upbm affinity estimate (log intensity, higher = more binding, comparable within an allelic series)"
same,binding signal,[17],"8.32 upbm affinity estimate (log intensity, higher = more binding, comparable within an allelic series)"
same,binding signal,[13],"9.72 upbm affinity estimate (log intensity, higher = more binding, comparable within an allelic series)"
GCACGCCC,binding signal,[16],"8.55 upbm affinity estimate (log intensity, higher = more binding, comparable within an allelic series)"
same,binding signal,[17],"8.44 upbm affinity estimate (log intensity, higher = more binding, comparable within an allelic series)"
CTCGGGCC,binding signal,[14],"8.97 upbm affinity estimate (log intensity, higher = more binding, comparable within an allelic series)"
same,binding signal,[15],"8.82 upbm affinity estimate (log intensity, higher = more binding, comparable within an allelic series)"
GTATCATA,binding signal,[6],"10.3 upbm affinity estimate (log intensity, higher = more binding, comparable within an allelic series)"
same,binding signal,[8],"10.6 upbm affinity estimate (log intensity, higher = more binding, comparable within an allelic series)"
same,binding signal,[11],"11 upbm affinity estimate (log intensity, higher = more binding, comparable within an allelic series)"
GGGGGGAC,binding signal,[7],"9.27 upbm affinity estimate (log intensity, higher = more binding, comparable within an allelic series)"
same,binding signal,[9],"9.04 upbm affinity estimate (log intensity, higher = more binding, comparable within an allelic series)"
same,binding signal,[10],"9.37 upbm affinity estimate (log intensity, higher = more binding, comparable within an allelic series)"
same,binding signal,[18],"6.83 upbm affinity estimate (log intensity, higher = more binding, comparable within an allelic series)"
same,binding signal,[12],"9.31 upbm affinity estimate (log intensity, higher = more binding, comparable within an allelic series)"
same,binding signal,[19],"7.14 upbm affinity estimate (log intensity, higher = more binding, comparable within an allelic series)"
same,binding signal,[20],"7.04 upbm affinity estimate (log intensity, higher = more binding, comparable within an allelic series)"
AACGCGGC,binding signal,[14],"9.12 upbm affinity estimate (log intensity, higher = more binding, comparable within an allelic series)"
same,binding signal,[15],"9.14 upbm affinity estimate (log intensity, higher = more binding, comparable within an allelic series)"
GGGGGCCA,binding signal,[6],"9.65 upbm affinity estimate (log intensity, higher = more binding, comparable within an allelic series)"
same,binding signal,[8],"9.62 upbm affinity estimate (log intensity, higher = more binding, comparable within an allelic series)"
same,binding signal,[11],"9.83 upbm affinity estimate (log intensity, higher = more binding, comparable within an allelic series)"
same,binding signal,[13],"9.79 upbm affinity estimate (log intensity, higher = more binding, comparable within an allelic series)"
AGCCGGCT,binding signal,[1],"7.78 upbm affinity estimate (log intensity, higher = more binding, comparable within an allelic series)"
same,binding signal,[2],"8.13 upbm affinity estimate (log intensity, higher = more binding, comparable within an allelic series)"
same,binding signal,[3],"7.76 upbm affinity estimate (log intensity, higher = more binding, comparable within an allelic series)"
same,binding signal,[4],"7.76 upbm affinity estimate (log intensity, higher = more binding, comparable within an allelic series)"
same,binding signal,[5],"7.77 upbm affinity estimate (log intensity, higher = more binding, comparable within an allelic series)"
AGCGCCCG,binding signal,[14],"8.99 upbm affinity estimate (log intensity, higher = more binding, comparable within an allelic series)"
same,binding signal,[15],"8.92 upbm affinity estimate (log intensity, higher = more binding, comparable within an allelic series)"
AGATATAC,binding signal,[18],"8.24 upbm affinity estimate (log intensity, higher = more binding, comparable within an allelic series)"
same,binding signal,[19],"8.22 upbm affinity estimate (log intensity, higher = more binding, comparable within an allelic series)"
same,binding signal,[20],"8.23 upbm affinity estimate (log intensity, higher = more binding, comparable within an allelic series)"
CCAGACGG,binding signal,[7],"9.56 upbm affinity estimate (log intensity, higher = more binding, comparable within an allelic series)"
same,binding signal,[9],"9.6 upbm affinity estimate (log intensity, higher = more binding, comparable within an allelic series)"
same,binding signal,[10],"9.51 upbm affinity estimate (log intensity, higher = more binding, comparable within an allelic series)"
same,binding signal,[12],"9.67 upbm affinity estimate (log intensity, higher = more binding, comparable within an allelic series)"
CGCTCCGC,binding signal,[14],"9.03 upbm affinity estimate (log intensity, higher = more binding, comparable within an allelic series)"
same,binding signal,[15],"9.09 upbm affinity estimate (log intensity, higher = more binding, comparable within an allelic series)"
CGCTGCGC,binding signal,[1],"7.75 upbm affinity estimate (log intensity, higher = more binding, comparable within an allelic series)"
same,binding signal,[2],"7.66 upbm affinity estimate (log intensity, higher = more binding, comparable within an allelic series)"
same,binding signal,[18],"7.4 upbm affinity estimate (log intensity, higher = more binding, comparable within an allelic series)"
same,binding signal,[3],"7.68 upbm affinity estimate (log intensity, higher = more binding, comparable within an allelic series)"
same,binding signal,[4],"7.68 upbm affinity estimate (log intensity, higher = more binding, comparable within an allelic series)"
same,binding signal,[19],"7.38 upbm affinity estimate (log intensity, higher = more binding, comparable within an allelic series)"
same,binding signal,[5],"7.74 upbm affinity estimate (log intensity, higher = more binding, comparable within an allelic series)"
same,binding signal,[20],"7.41 upbm affinity estimate (log intensity, higher = more binding, comparable within an allelic series)"
CGGCTTCC,binding signal,[6],"9.74 upbm affinity estimate (log intensity, higher = more binding, comparable within an allelic series)"
same,binding signal,[8],"9.5 upbm affinity estimate (log intensity, higher = more binding, comparable within an allelic series)"
same,binding signal,[11],"9.53 upbm affinity estimate (log intensity, higher = more binding, comparable within an allelic series)"
same,binding signal,[13],"9.63 upbm affinity estimate (log intensity, higher = more binding, comparable within an allelic series)"
CATGATCA,binding signal,[1],"8.19 upbm affinity estimate (log intensity, higher = more binding, comparable within an allelic series)"
same,binding signal,[2],"9.26 upbm affinity estimate (log intensity, higher = more binding, comparable within an allelic series)"
same,binding signal,[5],"8.21 upbm affinity estimate (log intensity, higher = more binding, comparable within an allelic series)"
AGGCGCCC,binding signal,[1],"7.72 upbm affinity estimate (log intensity, higher = more binding, comparable within an allelic series)"
same,binding signal,[2],"7.55 upbm affinity estimate (log intensity, higher = more binding, comparable within an allelic series)"
same,binding signal,[3],"7.7 upbm affinity estimate (log intensity, higher = more binding, comparable within an allelic series)"
same,binding signal,[4],"7.59 upbm affinity estimate (log intensity, higher = more binding, comparable within an allelic series)"
same,binding signal,[5],"7.72 upbm affinity estimate (log intensity, higher = more binding, comparable within an allelic series)"
AGGGCCCG,binding signal,[18],"6.78 upbm affinity estimate (log intensity, higher = more binding, comparable within an allelic series)"
same,binding signal,[19],"7.02 upbm affinity estimate (log intensity, higher = more binding, comparable within an allelic series)"
same,binding signal,[20],"6.91 upbm affinity estimate (log intensity, higher = more binding, comparable within an allelic series)"
GCAGTGGC,binding signal,[18],"7.24 upbm affinity estimate (log intensity, higher = more binding, comparable within an allelic series)"
same,binding signal,[19],"7.19 upbm affinity estimate (log intensity, higher = more binding, comparable within an allelic series)"
same,binding signal,[20],"7.24 upbm affinity estimate (log intensity, higher = more binding, comparable within an allelic series)"
